# Assay outcomes: PubChem BioAssay, Buhrlage Lab, Dana-Farber Cancer Institute and Novartis Institutes for BioMedical Research (Cambridge, Mass)
# USP28 inh: inhibitors of human USP28 deubiquitinase. Q96RU2. purified USP28, Ub-rhodamine cleavage fluorescence, 30 min. inhibition, % at 25 µM. actives 3% (n = 47,000). AID 1645857
# USP17 inh: blocks human USP17 ubiquitin-rhodamine cleavage; A8MUK1; purified USP17, Ub-rhodamine cleavage fluorescence, 3 h; inhibition, % at 50 µM; actives 6.5% (n = 47,000)
# USP30 block: inhibitors of human USP30 deubiquitinase; Q70CQ3; purified USP30, Ub-rhodamine cleavage fluorescence; inhibition, % at 25 µM; actives 5.3% (n = 47,000); AID 1645860
# Target sequence (Q70CQ3 whole entry, looked up): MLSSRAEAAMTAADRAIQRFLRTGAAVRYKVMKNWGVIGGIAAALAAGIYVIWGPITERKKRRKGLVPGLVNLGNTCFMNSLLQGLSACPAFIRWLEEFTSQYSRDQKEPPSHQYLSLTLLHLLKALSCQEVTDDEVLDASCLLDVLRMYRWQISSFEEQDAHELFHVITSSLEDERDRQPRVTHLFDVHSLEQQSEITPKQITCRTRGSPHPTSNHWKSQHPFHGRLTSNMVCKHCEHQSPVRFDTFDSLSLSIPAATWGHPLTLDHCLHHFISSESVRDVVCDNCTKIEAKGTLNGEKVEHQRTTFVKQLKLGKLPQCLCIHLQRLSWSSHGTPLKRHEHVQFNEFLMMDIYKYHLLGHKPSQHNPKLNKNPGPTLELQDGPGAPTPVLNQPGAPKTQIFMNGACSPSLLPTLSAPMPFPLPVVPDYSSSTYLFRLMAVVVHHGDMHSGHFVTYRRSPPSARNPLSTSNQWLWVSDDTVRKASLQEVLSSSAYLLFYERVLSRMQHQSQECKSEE
# OTUD3 block: human OTUD3 deubiquitinase inhibition; Q5T2D3; purified OTUD3, Ub-rhodamine fluorescence, 2 h; inhibition, % at 25 µM; actives 0.7% (n = 47,000)
# * = called active by the depositor; i = inactive; x = no result given. In the library only some 12% were active in any assay of this set; here they are far more common. Cut-off read from the data, not from the text of the source: active = inhibition above about 30%; inactive = the rest.
SMILES,USP28 inh,USP17 inh,USP30 block,OTUD3 block
CS(=O)(=O)c1cccc(C(=O)Nc2sc3c(c2C(N)=O)CCCCC3)c1,-27,-52,-79,-9
Cc1noc(-c2ccc(-n3ncc(C(=O)NCc4ccccc4F)c3C)nc2)n1,12,40*,43*,14
O=C(Nc1ccc(NC(=O)c2ccccc2O)cc1)Nc1ccc(OCc2ccccc2)cc1,-115,-19,-479,-60
Cc1ccc(N2CC(C(=O)NCc3nc(C)no3)CC2=O)cc1 (centres undefined),8,11,9,9
CCN(CC(=O)Nc1cc(C)on1)c1cccc2ccccc12,23,88*,27,12
COc1ccc(OC)c(NC(=O)c2cc(F)ccc2-n2cnnn2)c1,11,2,24,10
Cc1ccc(-c2nc(-c3ccc(=O)[nH]c3)no2)cc1F,-30,-6,-54,-19
COCC(=O)N1CCC(O)(Cn2ccc3nc(Cl)ccc32)CC1,2,8,13,7
COc1ccc(CCNC(=O)[C@H](C)NC(=O)c2cc3c([nH]c4ccccc43)c(C)n2)cc1,9,34*,-159,-30
c1ccc(-c2onc3c2CCCC3)cc1,35*,9,17,10
COC(=O)c1ccc(NS(=O)(=O)c2c[nH]c3ccc([N+](=O)[O-])cc23)cc1,14,45*,28,2
CSc1ccc(C2NC3=NCN(Cc4ccccn4)CN3c3nc4ccccc4n32)cc1 (centres undefined),2,-9,6,0
Cc1cc(C)cc(NC(=O)C2C3C=CC4(O3)C2C(=O)N(C2CC2)C4C(=O)NC2CCCCC2)c1 (centres undefined),-9,3,-39,-13
O=C(CNC(=O)c1ccc2nc(-n3cccc3)sc2c1)NCc1ccccc1,0,18,-265,-30
O=C(NCc1ccc(F)cc1)Nc1cccc2ccccc12,17,40*,40*,19
Cc1ccc(C)c(NC(=O)CSc2nnc(Cc3cccc4ccccc34)n2C)c1,45*,-13,0,2
CCCn1c(=O)c2sccc2n2c(CCC(=O)NC3CCC(C)CC3)nnc12 (centres undefined),12,x,40*,23
CC1=C(CO)C(=O)O[C@@H]([C@@H](C)[C@H]2CC[C@H]3[C@@H]4C[C@H]5O[C@]56[C@@H](O)C=CC(=O)[C@]6(C)[C@H]4CC[C@]23C)C1,44*,72*,83*,5
Cc1nnc2c(NC(=O)c3cc(F)ccc3F)cccn12,6,14,2,10
Cc1ccc(CN2CCCn3nc(C(=O)NCc4ccccc4C)cc3C2=O)cc1,9,50*,52*,15
CCOc1ccccc1N(C)C(=O)c1cccc2c1SCCC2=O,-2,5,8,-1
Cc1cc(NC(=O)c2cc(-c3ccccn3)n[nH]2)ccc1Br,-8,-13,-13,-7
COc1cc(NC(=O)CSc2nnc(-c3cc4ccccc4n3C)o2)cc(OC)c1,15,20,49*,20
COc1ccc2c(c1)C(=O)C/C(=C\c1ccc(Cl)cc1)C2,16,20,20,18
CCCCc1nc2sc3c(SCC(=O)OC)ncnc3c2c2c1CCC2,26,-5,-13,-9
SMILES,USP28 inh,USP17 inh,USP30 block,OTUD3 block
O=C1OC(C(=O)N2CCN(c3ccc(C(F)(F)F)cn3)CC2)Cc2ccccc21 (centres undefined),0,42*,14,1
O=C(CCC1CCCC1)NCc1ccc2[nH]c3c(c2c1)CCCC3,-39,-37,-232,-50
CC1CCN(c2nc(-c3ccccc3F)no2)CC1,15,7,8,15
CCN1CCN(C2(CNC(=O)COc3ccccc3)CCCCC2)CC1,-2,-1,1,-5
COc1ccc(CC(=O)N2CC[C@@H]3CN(CCC(C)C)S(=O)(=O)[C@@H]3CC2)cc1,6,-26,5,4
Cc1ccc2oc(=O)c(S(=O)(=O)N3CCCCC3)cc2c1,9,61*,25,13
COc1ccccc1CNC(=O)c1[nH]nc2c1CCc1ccccc1-2,29,0,4,0
COc1ccc(Cl)cc1N(C)C(=O)c1noc2c1CCc1sccc1-2,23,21,34*,18
Cc1ccc(-n2nc(C)c3c(C)cc(C(=O)NCc4cccs4)nc32)cc1,11,31*,46*,26
Cc1ccc(N2CCCS2(=O)=O)cc1NC(=O)COc1ccccc1F,11,13,34*,14
O=C(CCn1c(=O)c2ccccc2n(Cc2cc(=O)n3ccccc3n2)c1=O)NCCc1ccc(Cl)cc1,16,48*,61*,25
NC(=O)c1cccc(Nc2nc(C(F)(F)F)nc3ccccc23)c1,8,6,-3,0
CC(C)(C)C(=O)COC(=O)c1c2c(nc3ccccc13)CCCCC2,2,11,6,3
COc1ccc(-c2cc(C(=O)Nc3ccccc3F)on2)cc1,2,42*,0,0
COc1ccc(C(C)=O)c2cc(C#N)oc12,-2,30*,2,0
O=C(CC12CC3CC(CC(C3)C1)C2)NCc1ccc2c(c1)OCO2,0,-6,12,3
COc1ccc(C(C)=O)cc1CC(=O)Nc1nc2ccccc2[nH]1,24,59*,21,5
O=C(Nc1ccc(Cl)cc1)C1C2C=CC3(O2)C1C(=O)N(C1CC1)C3C(=O)NC1CCCCC1 (centres undefined),4,36*,4,6
COc1cccc(NC(=O)CSc2cc(C)c3cc(S(=O)(=O)N(C)C)ccc3n2)c1,-12,-19,-61,-12
CCOc1ccc(CCNC(=O)c2cc(Nc3ccccc3C)nc3ccccc23)cc1OCC,41*,58*,56*,13
COc1cc(/C=C/C23NC(=O)CCN2c2ccc(C)cc2C3(C)C)ccc1OCc1cccc(Cl)c1 (centres undefined),-247,-161,i,-194
c1ccc2cc(Sc3ncnc4c3oc3ccccc34)ccc2c1,0,5,7,2
O=C(c1cn(-c2ccccc2)nc1-c1cccnc1)N1CCN(CCOc2ccccc2)CC1,-17,-18,-23,-13
COc1ccc(Cn2nnc(C(=O)N3CCSCC3)c2-n2cccc2)cc1,20,33*,-41,4
O=C(NCc1ccco1)C(=O)Nc1ccc(F)c(Cl)c1,-12,35*,-11,-9
O=C(NCc1ccco1)[C@@H]1CC[C@@H]2[C@@H](CCN2Cc2nccs2)O1,-2,-8,-43,-2
COc1ccccc1CNC(=O)CCCCn1c(=O)c2ccccc2n(CC(=O)NCCC2=CCCCC2)c1=O,-3,43*,4,6
Cc1cc2c3c([nH]c2cc1S(=O)(=O)N1CCCCC1C)CCCC3=O (centres undefined),4,37*,-52,0
Cc1sc2ncnc(-n3ncc(C#N)c3N)c2c1-c1ccccc1,x,25,x,2
